Most compounds without a hit are left out; they make up all but 0.47% or so of the library.
AID inh = activation induced cytidine deaminase inhibition. Potency, µM (doses to about 115 µM), hits mostly inhibitors. 91,000 tested, 0.32% active. Q9GZX7. AID 1347428. AID deamination FRET fluorescence, UDG-coupled, 4 h; also: nearly all actives have a fitted effect of over 25% in size
Target sequence (Q9GZX7 whole entry, looked up): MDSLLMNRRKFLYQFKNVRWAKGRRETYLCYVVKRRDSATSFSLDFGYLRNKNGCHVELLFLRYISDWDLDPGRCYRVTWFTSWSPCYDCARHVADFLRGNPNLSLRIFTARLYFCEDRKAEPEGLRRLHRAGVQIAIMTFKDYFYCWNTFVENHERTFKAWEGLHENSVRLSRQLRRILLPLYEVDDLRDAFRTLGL
UDG counterscr = UDG inhibition counter-screen; FRET deamination/UDG coupled assay, UDG read, 4 h; Potency, µM (titrated, usually from 115 µM), for the others: top-dose activity change, negative = inhibition, actives largely listed as inhibitors; 91,000 tested, 0.14% active; AID 1347430; also: nearly all actives have a fitted effect of over 65% in size
* marks the source's active call; other numbers are inactive results; i = inactive; u = inconclusive; [ ] = remark or other dose. Calls follow the shape of the dose curve; as a rule, active = well fitted curve in the direction sought with a large enough effect; inconclusive = small, poorly fitted or top-dose-only effect, or another doubt; inactive = no such curve, though single readings can be large; an effect the other way counts as inactive or inconclusive. % is scaled to controls: 0 for no effect and ±100 for the full control effect; potency is read from the fitted curve at half-maximal effect.

SMILES	AID inh	UDG counterscr
CN(C(=O)C1CCN(c2ncnc3c2nc2n3CCCCC2)CC1)c1ccccc1F	i	2%
CC(C)c1ccc(OCC(=O)Nc2cc(-c3nc4ncccc4o3)ccc2Cl)cc1	i	1%
CCOC(=O)c1[nH]c(C=O)c(C(C)=O)c1C	i	-6%
COC(=O)c1ccc(COc2ccc(/C=C(/CC(=O)O)c3nc4ccccc4s3)cc2)cc1	i	3%
O=C(NCc1ccnc(OCC(F)(F)F)c1)c1cccs1	i	1%
COc1ccc(S(=O)(=O)N(CC(=O)Nc2cc(C)cc(C)c2)c2ccc(Cl)cc2)cc1	i	-1%
Cc1ccc2nc(Cl)c3cc(C(=O)N4CCCC(C)C4)sc3c2c1 (stereo not given)	40µM*	-24%
COc1ccc(OC)c(NC(=O)NC(C)C(=O)N2CCc3ccccc32)c1 (stereo not given)	i	-9%
O=C(Nc1cccc(Cl)c1)c1c(NC(=O)C(F)(F)F)sc2c1CCCC2	u	-2%
CCOc1ccc(NC(=O)Cn2c(Nc3ccc(F)c(C)c3)nc(C)cc2=O)cc1	i	-5%
Cc1cc(=O)oc2cc(NC(=O)N(C)Cc3ccccc3Br)ccc12	i	0%
NC(=O)CN1CCCC(C(=O)O)C1 (stereo not given)	i	4%
COc1ccc(CN2CCCN(C(=O)c3cn(C)nc3-c3ccc4c(c3)OCCCO4)CC2)cc1	i	1%
CC1CCN(c2nc3c(S(=O)(=O)c4ccccc4)nnn3c3ccc(Cl)cc23)CC1	u	-14%
COc1ccc(CNC(=O)c2nn(C)c3c2CS(=O)(=O)c2ccccc2-3)cc1	i	-1%
O=C(C1=Cc2sc3c(c2CS1)CCCC3)N1CCC2(CC1)OCCO2	i	-3%
FC(F)(F)c1cccc(-n2nnnc2C2(N3CCOCC3)CCCC2)c1	i	89µM*
Cc1ccc(-c2cc(C(=O)N3CCOCC3C)n[nH]2)s1 (stereo not given)	i	4%
O=C(NCCNCc1c[nH]c2ccccc12)c1cccs1	i	14%
Cc1ccc(N(Cc2cccs2)C(=O)COc2cccc(C)c2)cc1	u	1%
COc1ccc(CNC(=O)c2ccc(-c3nc(CS(=O)c4ccc(C)cc4)c(C)o3)cc2)cc1 (stereo not given)	u	89µM*
COc1cc(NC(=O)COCc2cc(-c3ccc4c(c3)OCO4)on2)cc(OC)c1	i	u
COc1cc2c(=O)c(C(=O)c3ccc(C)c(C)c3)cn(Cc3ccccc3)c2cc1OC	u	-11%
Cc1ccc(C(=O)c2cn(Cc3ccccc3F)c3cc4c(cc3c2=O)OCO4)cc1	40µM*	-6%
CCC(C)c1ccc(OCC(=O)Nc2cccc(-c3nc4ncccc4o3)c2)cc1 (stereo not given)	32µM*	-17%
SMILES	AID inh	UDG counterscr
Fc1ccc(NCc2ccccc2F)cc1	i	3%
COc1ccc(-c2c3c(=O)n(C)c(=O)n(C)c3c3n2-c2ccccc2NC3c2ccccc2OC)cc1 (stereo not given)	u	79µM*
CC(C)(C)c1ccc(C(=O)NCC(c2cccs2)S(=O)(=O)c2ccc(F)cc2)cc1 (stereo not given)	i	79µM*
CC(C)(C)c1ccc(OCc2nc3ccccc3n2CCOc2ccccc2)cc1	32µM*	-16%
Cc1csc(C(C#N)C(=O)CSc2ccc3c(c2)OCCO3)n1 (stereo not given)	i	2%
CCCOc1ccc(-c2nn(-c3ccccc3)cc2C2NC(=O)NC(C)=C2C(=O)OCC)cc1 (stereo not given)	u	89µM*
O=C(NCc1ncc(-c2ccccc2)o1)c1cccc(F)c1	i	5%
CC(C)(C)c1ccc(C(=O)COC(=O)c2ccc3ccccc3n2)cc1	i	u
COc1ccc(OC)c(C(=O)c2oc3cc(NC(=O)C4CC4)ccc3c2C)c1	i	-10%
COc1ccc(CNCCC(c2ccccc2)c2ccc3c(c2)OCO3)cc1 (stereo not given)	45µM*	5%
CCn1c2ccccc2c2cc(NC(=O)COc3cc(C)ccc3C)ccc21	i	u
C=CCn1c(SCc2coc(-c3ccc(F)cc3)n2)nnc1C1CCS(=O)(=O)C1 (stereo not given)	i	-2%
COc1ccc(Nc2nc(Nc3ccc(F)cc3)nc3nccnc23)cc1	25µM*	0%
Cc1ccc(NC(=O)CCc2c[nH]c3ccccc23)cc1	i	-7%
Cc1ccc(CNC(=O)c2ccc(CS(=O)Cc3ccc(C)cc3)o2)cc1 (stereo not given)	i	-4%
N#CCN(CC#N)C(=O)Cc1cccs1	i	7%
Cc1ccc(Cl)cc1N1CCN(C(=O)c2cnc(N3CCOCC3)c3ccccc23)CC1	22µM*	u
COc1ccccc1S(=O)(=O)Cc1ccc(C(=O)N2CCN(c3cc(Cl)ccc3C)CC2)o1	u	89µM*
O=S1(=O)c2ccccc2N(Cc2ccc(Cl)cc2)c2ccccc21	79µM*	-29%
Cn1c(=O)c2c(ncn2CC(=O)Nc2ccccc2C(=O)NC2CC2)n(C)c1=O	i	-3%
Cc1ccc(NC(=O)Cc2nnc(SCC(=O)NC34CC5CC(CC(C5)C3)C4)n2C)cc1C	i	89µM*
O=c1[nH]c(=O)n(-c2ccccc2F)c2c1C(C(F)(F)F)(C(F)(F)F)N=C(c1ccncc1)N2	i	38%
Cc1ccc(C)c(N2CCN(C(=O)c3cn(CC(C)C)c(=O)c4c3c3ccccc3n4C)CC2)c1	28µM*	u
NNc1nncc2ccccc12	45µM*	35µM*
O=C(C1CC1)N(Cc1ccc2c(c1)CN(S(=O)(=O)c1cc(F)ccc1F)CCO2)c1ccccc1	i	89µM*
SMILES	AID inh	UDG counterscr
CCC1=Nc2cc(C(=O)NCc3ccccc3Cl)ccc2Sc2ccc(C)cc21	i	-6%
CN1C(=O)Cc2cc(S(=O)(=O)CCC(=O)N3CCN(c4ccc(Cl)cc4)CC3)ccc21	i	89µM*
CCCCOc1ccc(C(=O)NCCc2csc(-c3cccc(F)c3)n2)cc1	i	5%
Cc1ccc2nc(N3C(=O)C(O)=C(C(=O)c4ccco4)C3c3ccc(O)cc3)sc2c1 (stereo not given)	i	2%
COC1=C(OC)C(=O)c2ccccc2C1=O	45µM*	-17%
CCc1ccc(-n2c(=O)c3c(C)c(C(=O)N(C)C)sc3n(Cc3ccccc3F)c2=O)cc1	i	0%[57.5 µM]
Cc1ccc(Cc2nc3ccccc3nc2SCC(=O)N2CCCCC2C)cc1 (stereo not given)	50µM*	-19%
CCCCN(CC)CCNC(=O)c1cc2c(-c3ccc(Cl)cc3)nn(C)c2s1	89µM*	-29%
Cc1nn(CC(=O)NCc2cccc(Br)c2)c(=O)c2cccn12	i	-10%
N#Cc1ccccc1OCc1csc(-c2ccccc2)n1	u	89µM*
COc1cc(/C=C(/C#N)C(=O)Nc2ccccc2C(F)(F)F)ccc1OCc1ccc(F)cc1	i	2%
O=Cc1ccc(OCc2ccccc2Cl)cc1	i	-6%

Compound activity: PubChem, National Center for Advancing Translational Sciences (NCATS)
